High-throughput results (PubChem)
PAX8 inh HTS: inhibitors of PAX8-driven TPO luciferase reporter, primary screen, RMG-I cells, single concentration; actives 1.2% (n = 360,000); SteadyGlo, 24 h; AID 652154, 2013; inhibition, % at 12.6 µM;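 active means mean replicate inhibition at least 60% with every replicate also reaching 60%; inconclusive means only one of the two criteria is met; inactive means mean below 60% and not all replicates reaching 60%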;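 further: luciferase light reporting Pax8 driven TPO promoter activity; plate controls were median of neutral control wells for no effect and mitoxantrone controls for full effect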
Wnt act: Wnt/beta-catenin pathway activators, primary screen, cell-based, plate reader, single point; Wnt/beta-catenin reporter cell assay, activator; activation, % at 9.35 µM; actives 1.2% (n = 300,000); AID 743398, 2014; in the data active means activation above about 30%, passing the limit was not always enough; inconclusive means no clear call, values can overlap the other calls;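 further: 0% = neutral control wells and 100% = positive control wells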
EWS-Fli block: EWS/Fli-driven NR0B1 reporter inhibitors, primary screen, A673 cells, NR0B1 luciferase, luminescence, MLPCN library; viability-normalised; actives 0.67% (n = 350,000); inhibition, % at 12.6 µM; AID 651661, 2012;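 active means mean inhibition of at least 50% after viability correction, with every replicate also passing that limit; inconclusive means mean reaches 50% but only one of two replicates passes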;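 further: firefly luciferase signal divided by Alamar Blue viability fluorescence both relative to DMSO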
MITF TRPM1 HTS: activators of MITF-driven TRPM1 promoter reporter, primary screen, cell-based, SK-MEL-5, luciferase, single point | SK-MEL-5 TRPM1-promoter luciferase, 24 h; % of positive control, neutral wells = 0 | activation, % at 12.5 µM | actives 0.75% (n = 300,000) | AID 588334, 2011;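 active means mean activation of at least 80% with every replicate also reaching 80%; inconclusive means mean reaches 80% but some replicate falls short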;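 further: 0% = neutral control wells and 100% = parthenolide positive control wells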
MITF TRPM1 inh: inhibitors of MITF-dependent TRPM1 promoter reporter, primary screen, cell-based, SK-MEL-5, single point, luciferase; inhibition, % at 12.5 µM; SK-MEL-5 TRPM1 promoter luciferase, 24 h; actives 0.83% (n = 330,000);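 active means mean inhibition across replicates of 60% or more, whatever share of single replicates reaches that level; inconclusive means some that reach 60%, reason not given; inactive means mean inhibition across replicates below 60%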
esBAF inh: Bmi1 luciferase reporter increase in mESCs, primary screen, esBAF inhibitor project, mouse ES cells, Bmi1 luciferase knock-in, single point. 24 h; 100% = twice the neutral-well signal. AID 602393, 2012. actives 2% (n = 350,000). reporter increase, % at 12.5 µM; in the data active means activation above about 40%; inconclusive means no clear call, values can overlap the other calls;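 further: 0% = median of the plate's neutral control wells and 100% = double that signal; a rise in the Bmi1 reporter signal indicates esBAF inhibition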
* = called active by the depositor; ? = inconclusive; . = not tested or not shown. Only some compounds are listed: those with a hit (about 4% of all), similar ones and a draw of the others.

SMILES | PAX8 inh HTS | Wnt act | EWS-Fli block | MITF TRPM1 HTS | MITF TRPM1 inh | esBAF inh
COc1ccc(S(=O)(=O)Nc2ccc3c(c2)C(=O)N([C@H](C)CO)C[C@@H](C)[C@H](CN(C)C)OCCCC[C@@H](C)O3)cc1 | -9.3 | . | . | . | . | .
O=C(c1cnn(-c2ccccc2)c1)c1cc(F)ccc1O | -45.8 | 13.8 | -34.8 | 66.0 | -66.3 | 89.3*
O=C(Nc1ccccc1F)NC1CCCCCCC1 | -203.6 | 17.5 | -127.1 | 57.7 | -55.3 | 53.9*
CCN1C(=O)/C(=C/N(C)c2ccccc2)OC1=S | . | 5.9 | -49.3 | 46.3 | -55.0 | 38.9
CO[C@H]1CN(C)C(=O)c2ccc(NC(=O)Nc3ccccc3)cc2OC[C@H](C)N(C(C)=O)C[C@@H]1C | -11.0 | . | . | . | . | .
Cc1cc(N)n2ncc(-c3ccccc3)c2n1 | . | . | . | 65.1 | -67.0 | 51.4*
O=C1/C(=C/c2ccccc2F)SC(=S)N1CCC(=O)N1CCCCC1CCO (centres undefined) | 45.4 | -4.5 | . | -12.4 | 13.6 | 12.9
Cc1ccc(S(=O)(=O)Nc2cccc3c2O[C@@H](CN(C)C(=O)Nc2c(C)noc2C)[C@@H](C)CN([C@H](C)CO)C3=O)cc1 | 9.9 | . | -14.8 | . | . | 1.1
COc1cc(SC)ccc1C(=O)Nc1ccon1 | -192.4 | 20.5 | . | . | -55.8 | 50.7*
C[C@H](CO)N1C[C@H](C)[C@H](CN(C)S(=O)(=O)c2ccc(Cl)cc2)Oc2ccc(NC(=O)Nc3ccc4c(c3)OCO4)cc2CC1=O | . | . | 61.0* | . | . | 1.1
O=C(Nc1ccccc1N1CCN(C(=O)c2ccccc2)CC1)c1ccc([N+](=O)[O-])o1 | 68.0* | 1.1 | 3.5 | -60.9 | 62.1* | 4.6
CN1CCN(c2ccc(NC(=O)c3cc4ccccc4o3)cc2)CC1 | -126.4 | 9.9 | -24.2 | -0.4 | 1.2 | -37.5
CC(=O)Cn1cnc2sc(-c3ccccc3)cc2c1=O | -167.7 | 36.6* | . | 88.0* | -90.4 | .
O=C(c1ccc(F)cc1)n1ccc(-c2cnc(-c3ccccc3)s2)n1 | . | . | . | 67.4 | -69.4 | 26.6
COc1cc(C(=O)Nc2ccc3c(c2)OCCO3)ccc1OC(F)F | . | 0.0 | . | 97.8* | -98.2 | 69.8*
CC(C)(C)OC(=O)N1CCC[C@@H]1CO | . | . | . | 1.2 | 1.1 | 2.2
O=C(Nc1cccnc1)c1ccc(Oc2ccccc2)cc1 | -140.8 | 40.8* | . | 51.9 | -98.4 | 53.6*
COC(=O)c1sccc1NC(=O)c1ccc(C)o1 | -11.0 | -0.8 | . | -2.0 | 6.7 | 5.2
Cn1ccnc1SCC(=O)Nc1ccccc1 | . | . | . | 8.1 | -5.7 | -0.4
c1ccc(-c2nc3nonc3nc2-c2ccccc2)cc1 | 50.0 | -1.6 | . | . | 61.7* | 5.3
O=C(CNc1ccc(Br)cc1)c1ccc(Br)s1 | -13.5 | 12.2 | -36.3 | 77.3 | -81.2 | 58.2*
Cc1ccc(S(=O)(=O)N2CCN(C(=O)CCCOc3ccc(Cl)cc3C)CC2)cc1 | 30.2 | -4.9 | 1.2 | 5.5 | -5.1 | 0.4
Cc1cccc(/C(N)=N/OC(=O)c2ccc(Br)o2)c1 | -122.9 | 46.5* | . | 57.8 | -56.7 | .
Cc1ccc(Cl)cc1NC(=O)c1cc2ccccc2cc1O | 77.5* | -21.7 | 12.2 | -72.8 | 72.0* | -27.9
CC(=O)Nc1nnc(COc2ccc(Cl)cc2)s1 | -113.7 | -1.4 | -76.0 | 100.1* | -92.7 | ?
SMILES | PAX8 inh HTS | Wnt act | EWS-Fli block | MITF TRPM1 HTS | MITF TRPM1 inh | esBAF inh
CCC(=O)N1C[C@H](C)[C@@H](OC)CN(C)C(=O)c2ccc(NC(=O)Nc3ccc(Cl)cc3)cc2OC[C@@H]1C | . | . | 53.3* | . | . | .
CO[C@H]1CN(C)C(=O)c2cc(NC(=O)NC3CCCCC3)ccc2OC[C@H](C)N(CCc2ccccc2)C[C@@H]1C | . | . | 0.3 | . | . | 3.4
COc1ccccc1-c1noc(-c2cccs2)n1 | . | 22.6 | -97.2 | 120.8* | -122.0 | 54.8*
COC(=O)C1=C(C)N(Cc2ccc(C(F)(F)F)cc2)C(=NCc2ccccc2)NC1c1cccc(Cl)c1 (centres undefined) | 99.6* | -28.2 | 34.0 | . | . | .
COC(=O)Cn1c2ccccc2c2nc3ccccc3nc21 | -35.1 | 1.7 | -25.9 | 30.3 | -25.8 | 50.4*
CC(C)NC(=O)Nc1ccc2c(c1)C(=O)N([C@H](C)CO)C[C@H](C)[C@@H](CN(C)C(=O)Nc1ccccc1)OCCCC[C@H](C)O2 | -6.8 | . | . | . | . | .
Cc1ccc(C(=O)OCC(=O)N2C(C)CCCC2C)cc1S(=O)(=O)N1CCCCC1 (centres undefined) | . | 2.2 | 1.6 | -3.3 | 3.4 | .
CC(C)(C)c1ccc(/C=C/C(=O)Nc2cccnc2)cc1 | -105.4 | 31.0* | -109.8 | 108.5* | -104.0 | 25.7
O=C(Nc1nc(-c2nc3ccccc3s2)cs1)c1ccco1 | -138.9 | -2.6 | -98.1 | . | . | 51.6*
CCC(=O)Nc1ccc(NC(=O)c2cccc(OC)c2)nc1 | . | . | . | ? | -71.8 | 32.9
CCC(/C=C1\Sc2ccc(OC)cc2N1CCO)=C\c1sc2ccc(OC)cc2[n+]1CCO | 16.2 | -1.0 | 3.0 | -95.6 | 96.1* | -26.4
CC(=O)Oc1ccc2occ(C(=O)c3ccccc3)c2c1 | -188.9 | -0.4 | -73.6 | . | . | .
CC(=O)Nc1ccccc1C(=O)C(=O)Nc1ccc(F)c(Cl)c1 | 10.9 | 1.8 | -32.7 | . | -14.6 | 56.3*
Cc1cccc(S(=O)(=O)N2C[C@H](O)COC[C@H]3O[C@H](CC(=O)N4CCN(C)CC4)CC[C@@H]32)c1 | 3.5 | . | -4.9 | . | . | -7.2
COc1ccc(NC(=O)N2C[C@@H](O)COC[C@@H]3O[C@@H](CC(=O)N4CCN(C)CC4)CC[C@H]32)cc1 | -22.1 | . | -19.3 | . | . | 3.4
C[C@@H]1CN([C@H](C)CO)C(=O)c2cc(NC(=O)Cc3cn(C)c4ccccc34)ccc2O[C@@H]1CN(C)S(=O)(=O)c1ccc(F)cc1 | . | . | -4.0 | . | . | 1.0
Cc1cccc2sc(N(CCCN(C)C)C(=O)c3nc4ccccc4s3)nc12 | . | . | . | -71.3 | 72.7* | -13.1
COC(=O)Cn1c(=NC(=O)c2ccc(Cl)s2)sc2cc(C)ccc21 | -29.8 | . | . | 85.1* | -87.1 | 26.6
C[C@H]1CN([C@@H](C)CO)C(=O)c2cc(Br)cnc2O[C@H]1CN(C)C(=O)Nc1ccc(F)cc1 | 4.1 | . | 0.2 | . | . | 0.0
